SMN2 splice enh: qHTS Assay for Enhancers of SMN2 Splice Variant Expression | Potency, µM (top dose mostly 46.1 µM), for inactives: at the highest dose activity change, positive = activation, hits mostly activators | HEK293 SMN2-luciferase splicing reporter, luminescence, 30-36 h | actives 2.8% (n = 210,000) | AID 1458, 2008; further: % of control where 0% means no effect; nearly all actives have a fitted effect of over 55% in size
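qHTS luciferase splicing reporter: luminescence rises when SMN2 exon 7 is included in transfected HEK293 cells. Compound exposure lasted 30-36 h at 37C, with 4.5 mM final sodium butyrate as control, followed by a ONE-Glo read.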
Rab9 promoter act: qHTS Assay for Rab9 Promoter Activators; Huh7 Rab9 promoter-luciferase reporter, luminescence, 24 h; Potency, µM (doses to about 9.22 µM), inactives show at the highest dose activation, negative = inhibition, hits mostly activators; actives 2.8% (n = 320,000); AID 485297, 2010; further: % of control where 0% means no effect; nearly all actives have a fitted effect of over 60% in size
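Cell-based reporter: Huh7 stable for Rab9 promoter-driven luciferase, plated in reduced-serum medium with 10% FBS at 1500 cells/well, compound-treated 24 h at 37 °C, luminescence read after 10 min reagent.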
ELG1 genotox: qHTS screen for small molecules that induce genotoxicity in human embryonic kidney (HEK293T) cells expressing luciferase-tagged ELG1; HEK293T ELG1-luciferase reporter, luminescence, 16 h; Potency, µM (top dose mostly 46 µM), for inactives: top-dose activity change, positive = activation, actives largely listed as activators; actives 1.3% (n = 330,000); further: % of control where 0% means no effect; nearly all actives have a fitted effect of over 60% in size
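Reporter readout depends on ELG1 protein level, which increases with genetic stress. After 16 hr compound exposure at 37 °C, luciferase activity was quantified using ONE-Glo.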
FLuc counter: qHTS profiling assay for firefly luciferase inhibitor/activator using purifed enzyme and Km concentrations of substrates (counterscreen for miR-21 project). purified FLuc, Km substrates, luminescence inhibition. Potency, µM (titrated, usually from 57.5 µM), inactives show at the highest dose activity change, negative = inhibition, most hits filed as inhibitors. actives 6.9% (n = 360,000). AID 588342, 2011;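 further: plate controls were vehicle for no effect and reference inhibitor for full effect; nearly all actives have a fitted effect of over 55% in size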
Target sequence (P08659 whole entry, looked up): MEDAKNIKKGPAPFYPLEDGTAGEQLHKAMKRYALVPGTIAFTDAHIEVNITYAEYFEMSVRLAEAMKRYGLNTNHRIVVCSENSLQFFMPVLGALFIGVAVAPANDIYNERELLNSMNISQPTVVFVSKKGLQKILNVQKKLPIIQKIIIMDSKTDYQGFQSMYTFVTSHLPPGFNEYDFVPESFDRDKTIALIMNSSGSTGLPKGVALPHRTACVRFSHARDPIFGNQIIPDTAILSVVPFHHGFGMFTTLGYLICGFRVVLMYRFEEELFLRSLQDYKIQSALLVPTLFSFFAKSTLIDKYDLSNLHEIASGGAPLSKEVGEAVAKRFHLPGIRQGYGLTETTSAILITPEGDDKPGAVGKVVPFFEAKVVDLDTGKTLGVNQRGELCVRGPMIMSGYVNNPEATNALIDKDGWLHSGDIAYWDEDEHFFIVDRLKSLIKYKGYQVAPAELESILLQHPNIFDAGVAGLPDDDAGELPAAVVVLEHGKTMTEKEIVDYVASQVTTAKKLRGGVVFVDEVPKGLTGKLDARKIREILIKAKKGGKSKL
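Biochemical qHTS of compounds, final roughly 60 µM downward over six points, against 10 nM purified firefly luciferase using Km concentrations of substrates (10 uM D-luciferin, 10 uM ATP) in Tris acetate pH 7.5 buffer; luminescence output.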
p53 reactivation: qHTS assay for re-activators of p53 using a Luc reporter; H1299 p53-A138V BP100-luciferase reporter, luminescence, 24 h; AID 504706, 2011; actives 0.063% (n = 320,000); Potency, µM (top dose mostly 92.2 µM), for inactives: at the highest dose activity change, positive = activation, usual class: activators; further: % of control where 0% means no effect; nearly all actives have a fitted effect of over 45% in size
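p53-null H1299 cells stably carrying temperature-sensitive p53-A138V and a BP100-luciferase reporter were pinned with compounds (4-point, 1:5 series) and held 24 hrs at 37 deg C. Luminescence was read 10 min after detection reagent.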
NPC1 promoter act: qHTS Assay for NPC1 Promoter Activators; AID 485313, 2010; Huh7 NPC1 promoter luciferase reporter, 24 h; actives 2.4% (n = 320,000); Potency, µM (top dose mostly 9.22 µM), without a hit: top-dose activation, actives largely listed as activators; further: % of control where 0% means no effect; nearly all actives have a fitted effect of over 60% in size
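Compounds in DMSO were transferred onto Huh7 NPC1-luciferase reporter cells pre-incubated 2 h; after 24 h at 37 °C, Amplite reagent was dispensed and luminescence recorded 10 min later.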
Active calls of the source: *; ? = inconclusive; · = no result shown; [ ] = dose if it differs, or a comment. Compounds with a hit are over-represented: about 7.3% of the library has one in this group of screens. The call rests on the fitted dose curve; in most records, active means well fitted curve in the direction sought with a large enough effect; inconclusive means small, poorly fitted or top-dose-only effect, or another doubt; inactive means no such curve, though single readings can be large; an effect the other way counts as inactive or inconclusive. Potency means the concentration at half of the fitted maximal effect.

SMILES	SMN2 splice enh	Rab9 promoter act	ELG1 genotox	FLuc counter	p53 reactivation	NPC1 promoter act
O=S(=O)(CCc1nc2ccccc2[nH]1)c1ccc(Cl)cc1	-12%	-2%	0%	-12%	27%	1%
COc1ccc(C)cc1NC(=S)NNC(=O)c1c(Br)cnn1C	-9%	1%	-5%	27µM*	-3%	5%
O=C(COc1ccc(Cl)cc1Cl)Nc1ccc(Cl)cn1	11µM*	?	1.2µM*	0.3µM*	33%	0.45µM*
Cc1cccc(NC2=C(NCCO)C(=O)c3ccccc3C2=O)c1	-19%	11%	-1%	-19%	8%	12%
Cc1cc(/C=C(/C#N)c2nc3ccccc3[nH]2)c(C)n1-c1cccc([N+](=O)[O-])c1	-17%	5%	-1%	5.4µM*	?	10%
O=C(COc1cccnc1[N+](=O)[O-])N1CCc2ccccc21	25%	17%	6%	-10%	4%	9%
CCOc1ccc(Cl)cc1CN1CCOCC1	-19%	0%	-1%	5%	0%	-4%
Cc1coc2c(C)c3oc(=O)c(CCC(=O)N4CCCCC4)c(C)c3cc12	-8%	·	·	-13%	·	·
CCn1cc(Br)c(C(=O)Nc2cccc(Cl)c2)n1	11µM*	2µM*	?	?	20%	4µM*
CCOc1ccc(Nc2cc(C)nc3nncn23)cc1	16%	·	·	-8%	·	·
O=[N+]([O-])c1ccc(CSc2ccc(S(=O)(=O)N3CCCCC3)cn2)cc1	·	·	-5%	·	2%	·
COc1cccc(NC(=S)NC(=O)/C=C/c2ccc(F)cc2)c1	·	-2%	2%	-4%	4%	5%
Cc1nc2ccc(NC(=O)CCS(=O)(=O)c3ccccc3)cc2s1	16µM*	28%	15%	?	?	24%
CC(C)c1ccc(C(=O)CSc2ncn[nH]2)cc1	29%	?	?	9.5µM*	?	?
Cc1ccc2c(c1)c1nc3ccccc3nc1n2C	·	3%	?	6.7µM*	·	2%
c1ccc(-c2cn3nc(-c4ccccc4)c(-c4ccccc4)nc3n2)cc1	-12%	-4%	-1%	-2%	5%	-9%
COc1ccc(OC)c(-c2noc(N3CCN(c4cccc(C)c4C)CC3)n2)c1	·	·	·	-14%	·	·
COc1cc(/C=C2\SC(N3CCC(C)CC3)=NC2=O)ccc1O	·	23%	18µM*	11µM*	10%	9%
COc1ccc(CCNC(=O)CCc2c(C)nc3c(c(C)nn3-c3ccc(C)cc3)c2C)c(OC)c1	1%	·	·	-6%	·	·
CCOc1ccc2nc(NC(=O)CC3Oc4ccccc4NC3=O)sc2c1 (configuration not stated)	·	-3%	6%	-18%	-2%	-2%
O=C(Nc1cccc(Cl)c1)c1ccc(OC(=S)N2CCOCC2)cc1	-3%	?	?	2.7µM*	26%	?
CC(C)CN1CCCC2(CCN(C(=O)c3cc(C(F)(F)F)cc(C(F)(F)F)c3)CC2)C1	4%	·	·	·	·	·
Cc1cccc(-c2cc3nc(C)c(C)c(NCCCn4ccnc4)n3n2)c1	·	1%	-10%	15µM*	5%	3%
CC(=O)Nc1ccc(C(=O)NNC(=O)c2cccc(C)c2)cc1	·	-2%	7%	6%	·	-3%
Cc1nn(-c2ccccc2)c(C)c1/C=N/NC(=O)c1cccs1	18µM*	?	?	8.5µM*	?	?
SMILES	SMN2 splice enh	Rab9 promoter act	ELG1 genotox	FLuc counter	p53 reactivation	NPC1 promoter act
CCOc1cccc(C(=O)NC(=S)Nc2ccccc2)c1	11µM*	?	?	6.7µM*	?	?
Cc1[nH]c2ccccc2c1/C=C/c1cc[n+](C)cc1	-26%	-43%	-22%	2%	-1%	-36%
Cc1ccc(CNC(=O)CCC(=O)c2cccs2)cc1	-20%	1%	0%	-20%	-1%	-1%
O=C(/C=C/c1ccccc1)NC1CCSC1=O (configuration not stated)	16µM*	21%	12%	?	?	25%
COc1cc2[nH]c(=O)n(CCCCCC(=O)N3CCN(c4ccc(Cl)cc4)CC3)c(=O)c2cc1OC	-6%	·	·	-12%	·	·
CCOC(=O)c1ccccc1NC(=O)CSc1ncc(CO)n1Cc1ccc(C)cc1	·	·	·	-9%	·	·
CCOc1ccccc1C(=O)Nc1c(C(=O)Nc2ccc(F)cc2)oc2ccccc12	-11%	·	·	-1%	·	·
CSc1nc2sc3c(c2c(=O)n1Cc1ccccc1)CCC(C(C)(C)C)C3 (configuration not stated)	-1%	·	·	?	·	·
CN(C(=O)CSc1ncnc2sccc12)C1CCS(=O)(=O)C1 (configuration not stated)	·	-2%	0%	4%	9%	-1%
Cc1cccc(C(=O)N2CCc3cc(-c4csc(NC(=O)CN5CCCC5)n4)ccc32)c1	·	-2%	-23%	?	9%	-3%
CCOc1ncccc1C(=O)OCc1ccc(C(=O)OC)cc1	14µM*	-15%	?	?	?	10%
COc1ccc(CNC(=O)c2ccc3ccccc3n2)cc1	·	15%	13%	27µM*	·	14%
Cc1nn(-c2ccccc2)c(Cl)c1C(=O)N(C)c1nc(-c2ccc(F)cc2)cs1	-36%	-6%	6%	9%	4%	-4%
O=C(Nc1ccccn1)c1cc2cc([N+](=O)[O-])ccc2s1	?	1.4µM*	?	?	?	2µM*
CC(C)(C)c1ccc(C(=O)NC(=S)NCc2cccnc2)cc1	-40%	3%	-3%	24µM*	19%	13%
CCC(C)(C)c1ccc(OCC(=O)Nc2ccncc2)cc1	·	-3%	-1%	7.6µM*	-12%	0%
Cc1ccc(NC(=O)NCCCc2ccccc2)cc1	19%	27%	5%	?	27%	8%
Cc1ccc(S(=O)(=O)N2CC(O)C[C@H]2C(=O)OCC(=O)Nc2ccc(N3CCCCC3)cc2)cc1C (some centres not stated)	·	14%	4%	-14%	0%	10%
COc1ccc(CN2CC(=O)N3[C@H]4c5ccccc5OC[C@@H]4[C@H](c4ccccc4)[C@]3(C)C2=O)cc1	·	-7%	-4%	7%	-4%	0%
O=C(/C=C\c1ccc(-c2ccccc2)o1)c1ccccc1	?	?	?	6µM*	?	?
O=S(=O)(c1ccc2c(c1)OCCO2)N(Cc1ccc(F)cc1)Cc1nnc(-c2cccs2)o1	-19%	-8%	-11%	2%	-2%	4%
O=C(O)c1cc(-c2c[nH]c3ccccc23)nc2ccc3ccccc3c12	3%	17%	-11%	1.2µM*	3%	17%

Source: PubChem BioAssay (National Center for Advancing Translational Sciences (NCATS))
